Among all 66,000 compounds or so, about 960 (1.5%) showed an effect of 50% or more. What follows is part of a selection rich in strong results, with near analogues and random picks from the rest.
System: Trypanosoma brucei
Assay: Trypanosoma brucei 72 hour study
Format: functional, organism-based
Parameters: scale not given: in the data most compounds retested in dose-response had high values

COc1cc(CNCC2CN(C3CC3)CCO2)cc(OC)c1.Cl (stereo unspecified)
Percent Effect (30 µM, 30.03 µM): 10.22%

CC(C)CN1CCN(C(=O)c2ccncc2F)Cc2cccnc21.O=C(O)C(F)(F)F.O=C(O)C(F)(F)F
Percent Effect (30 µM, 30.03 µM): -15.43%

NC1C=C(C(F)(F)F)NC=C1c1ccc(Cl)cc1 (stereo unspecified)
Percent Effect (30.3 µM, […]): -11.05%

COc1cccc(N2CCC(CNC(=O)NCc3ccco3)C2)c1 (stereo unspecified)
Percent Effect (30 µM, 30.03 µM): 0.1518%

COc1ccccc1N1CCC(CNCc2ccc(C#N)cc2)C1 (stereo unspecified)
Percent Effect (30.3 µM, […]): 92.2%
Percent Effect (10 mM, 10 mM as filed; unlikely as a test dose): 66.86%

COc1ccccc1N1CCC(CNCc2cccc(C#N)c2)C1 (stereo unspecified)
Percent Effect (30 µM, 30.03 µM): 38.86%

COc1cccc(N2CCC(CNc3cc(C)nc4ncnn34)C2)c1 (stereo unspecified)
Percent Effect (30.3 µM, […]): -742.4%

COc1ccccc1N1CCC(CNCc2cccc(O)c2)C1 (stereo unspecified)
Percent Effect (30 µM, 30.03 µM): -1.533%

COc1ccccc1N1CCC(CNCc2cccc(OC)c2OC)C1 (stereo unspecified)
Percent Effect (30 µM, 30.03 µM): 106.6%

COc1ccc(CNCC2CCN(c3ccccc3OC)C2)cc1O (stereo unspecified)
Percent Effect (30.3 µM, […]): 47.62%
Percent Effect (10 mM, 10 mM as filed; unlikely as a test dose): -24.56%

COc1cccc(N2CCC(CNCc3cccc(C#N)c3)C2)c1 (stereo unspecified)
Percent Effect (30.3 µM, […]): 77.75%
Percent Effect (10 mM, 10 mM as filed; unlikely as a test dose): -19.99%

COc1cccc(CNCC2CCN(CC(C)O)CC2)c1OC (stereo unspecified)
Percent Effect (10 µM): -41.05%

CC(=O)N1CCC(Nc2cc(F)ccc2OCC2CCCO2)CC1 (stereo unspecified)
Percent Effect (10 µM): -21.13%

COCC1CN(Cc2ccc(C)s2)Cc2nnn(C)c21.O=C(O)C(F)(F)F (stereo unspecified)
Percent Effect (30.3 µM, […]): -30.47%

O=C1C(NCc2nnc3n2CCCC3)CCN1c1ccccc1F (stereo unspecified)
Percent Effect (10 µM): 0.3109%

CN1[C@@H](C(=O)NCC2CC2)C[C@H]2CN(Cc3cccc(C#N)c3)C[C@H]21.O=C(O)C(F)(F)F.O=C(O)C(F)(F)F
Percent Effect (30.3 µM, […]): -35.21%

CCN(C)c1ncnc2c1CCN(Cc1ccncc1)CC2.O=C(O)C(F)(F)F.O=C(O)C(F)(F)F.O=C(O)C(F)(F)F
Percent Effect (30 µM, 30.03 µM): 14.6%

CC1c2ncc(COc3cccnc3)n2CCN1Cc1ccco1 (stereo unspecified)
Percent Effect (30.3 µM, […]): -3.756%

CC(C)C1SCC(=O)Nc2c1cnn2-c1ccc(Cl)cc1 (stereo unspecified)
Percent Effect (30 µM, 30.03 µM): 16.61%

CC(C)N(C)S(=O)(=O)c1ccc2c(c1)CCN(C(=O)c1cscn1)C2
Percent Effect (30 µM, 30.03 µM): -38.59%

CN1CC[C@H](N(Cc2ccccc2)Cc2ccccc2)C[C@H](O)C1
Percent Effect (30.3 µM, […]): 67.88%

CN1CC[C@H](N(Cc2ccccc2)CC2CC2)C[C@H](O)C1
Percent Effect (30.3 µM, […]): 2.753%

CN1CC[C@H](N(C)Cc2ccccc2)C[C@H](O)C1
Percent Effect (30.3 µM, […]): -4.232%

O=C(O)C(F)(F)F.O=C(c1ccsc1)N1CCO[C@@H]2CN(Cc3ccco3)CC[C@@H]2C1
Percent Effect (30.3 µM, […]): -78.45%

CNC(=O)CN1CCOCC12CCN(CCc1ccccc1)CC2.O=C(O)C(F)(F)F.O=C(O)C(F)(F)F
Percent Effect (30 µM, 30.03 µM): 40.27%

CC(C)(C)C(NCC(=O)N1CCNC(=O)C1)c1ccccc1 (stereo unspecified)
Percent Effect (30 µM, 30.03 µM): -32.1%

CCc1nc(NS(=O)(=O)c2ccc(C)cc2Cl)no1
Percent Effect (30 µM, 30.03 µM): 33.48%

CCc1nc(NS(=O)(=O)c2ccc(F)cc2Cl)no1
Percent Effect (30.3 µM, […]): -4.749%

CCc1nc(NS(=O)(=O)c2cc(C)c(F)cc2Cl)no1
Percent Effect (30.3 µM, […]): 54.01%

CN(C)C(=O)c1cnc2n1CCN(Cc1ccc3c(c1)OCO3)C2.O=C(O)C(F)(F)F
Percent Effect (30.3 µM, […]): -102%

CC(O)CN1CCC(CNCc2ccc(OC(F)(F)F)cc2)CC1 (stereo unspecified)
Percent Effect (10 µM): 63.69%

CC(O)CN1CCC(CNCc2cccc(OC(F)(F)F)c2)CC1 (stereo unspecified)
Percent Effect (10 µM): 16.76%

CC(O)CN1CCC(CNCc2cccc(C(F)(F)F)c2)CC1 (stereo unspecified)
Percent Effect (30.3 µM, […]): 86.87%

CC(O)CN1CCC(CNCc2cccc(Cl)c2)CC1 (stereo unspecified)
Percent Effect (30.3 µM, […]): 36.81%

CC(O)CN1CCC(CNCc2cccc(Br)c2)CC1 (stereo unspecified)
Percent Effect (30 µM, 30.03 µM): -7.469%

CC(O)CN1CCC(CNCc2ccccc2OC(F)(F)F)CC1 (stereo unspecified)
Percent Effect (30 µM, 30.03 µM): -22.34%

Cc1occc1C(=O)N1CCC[C@]2(C[C@@H](OCc3ccccn3)CO2)C1.O=C(O)C(F)(F)F
Percent Effect (30.3 µM, […]): -89.01%

CC(C)NC1CCc2[nH]c(=O)ccc2C1.O=C(O)C(F)(F)F (stereo unspecified)
Percent Effect (30.3 µM, […]): -14.11%

C[C@@]1(O)CCN(Cc2cc[nH]n2)C[C@H]1Oc1cccc(F)c1
Percent Effect (30.3 µM, […]): 13.98%

COCCN1CCC(CNC(=O)C2(c3ccccc3)CCC2)C1 (stereo unspecified)
Percent Effect (30.3 µM, […]): -7.306%

Cc1nc(CN2CCCC(CCc3cccc(C(F)(F)F)c3)C2)co1 (stereo unspecified)
Percent Effect (30.3 µM, […]): 40.44%

COc1ccc(C[C@H]2CN(Cc3ccoc3)CC[C@@H]2OC)cc1.O=C(O)C(F)(F)F
Percent Effect (30.3 µM, […]): -8.959%

Cc1nc(-c2ccc(F)c(F)c2)cc(C2CCNCC2)n1.Cl
Percent Effect (30.3 µM, […]): 101.1%

O=C1NCC2(CCCN(Cc3ccc(F)cc3)C2)Oc2ccccc21 (stereo unspecified)
Percent Effect (30.3 µM, […]): 13.09%

Cc1ncccc1OC1(C(=O)NCCNc2ccccc2)CCNCC1
Percent Effect (30.3 µM, […]): 0.199%

CC1(C)CC(N(Cc2ccccc2)Cc2cccnc2)CC(C)(C)N1.O=C(O)CC(O)(CC(=O)O)C(=O)O
Percent Effect (30.3 µM, […]): 27.73%

CN(CCO)CC1COCCN1C(=O)C1CCCCC1.O=CO (stereo unspecified)
Percent Effect (30 µM, 30.03 µM): -4.713%

CC(C)c1nnc2n1CC(CNC/C=C/c1ccccc1)CC2 (stereo unspecified)
Percent Effect (30 µM, 30.03 µM): 7.913%

CN(C)C(=O)CN1CCc2ncnc(NC3CCC3)c2CC1.O=C(O)C(F)(F)F
Percent Effect (30.3 µM, […]): -31.13%

CCc1ccc(S(=O)(=O)N2Cc3c(CN(C)C)nn(C)c3C2)cc1.O=C(O)C(F)(F)F
Percent Effect (30.3 µM, […]): -1.293%

CN(C)C(=O)CN1CCC(c2c(C(N)=O)sc3ncccc23)C1 (stereo unspecified)
Percent Effect (30.3 µM, […]): -20.96%

CC(=O)N1CCN(Cc2ccc(F)cc2)CC2(CC(=O)N(C)C2)C1.O=C(O)C(F)(F)F (stereo unspecified)
Percent Effect (30.3 µM, […]): -72.99%

O=C(O)C(F)(F)F.O=C1COC2(CCN(Cc3ccoc3)CC2)CN1c1ccccc1
Percent Effect (30 µM, 30.03 µM): -9.648%

Cc1ccccc1OCC1CCCN(C(=O)CN(C)C2CCNCC2)C1 (stereo unspecified)
Percent Effect (30 µM, 30.03 µM): 59.87%

CSCCC(NC(N)=O)C(=O)NCc1c(C)nn(-c2ccccc2)c1C (stereo unspecified)
Percent Effect (30 µM, 30.03 µM): -20.96%

Cc1cc(C)n(CC2CN(Cc3nc4ccccc4s3)CCO2)n1 (stereo unspecified)
Percent Effect (30.3 µM, […]): 18.1%

CS(=O)(=O)N1CCO[C@@H]2CN(C(=O)N3CCOCC3)CC[C@@H]2C1
Percent Effect (30.3 µM, […]): -93.06%

N#Cc1c(Cl)nsc1NCc1ccnc(OCC(F)(F)F)c1
Percent Effect (30 µM, 30.03 µM): -8.155%

COc1cccc(NC(=O)N(CCO)Cc2ccsc2)c1
Percent Effect (30 µM, 30.03 µM): 51.17%

CS(=O)(=O)N1Cc2ccccc2C2(CCN(C(=O)c3ccno3)CC2)C1
Percent Effect (30.3 µM, […]): -25.32%

Nc1nccnc1C(=O)NC1CCCN(Cc2c(F)cccc2F)C1 (stereo unspecified)
Percent Effect (30 µM, 30.03 µM): -36.01%

Nc1nccnc1C(=O)NC1CCN(Cc2ccccc2)C1 (stereo unspecified)
Percent Effect (30 µM, 30.03 µM): 52.39%

O=C(Nc1nccs1)NC1CCN(Cc2ccccc2)C1 (stereo unspecified)
Percent Effect (30 µM, 30.03 µM): -14.85%

c1ccc(N2CCC(OCC3CCCCO3)CC2)nc1 (stereo unspecified)
Percent Effect (30.3 µM, […]): -91.25%

COc1cc(CNCC(O)c2ccccc2)cc2c1OCO2.Cl (stereo unspecified)
Percent Effect (30.3 µM, […]): 51.8%

COc1cc(CNCc2ccc(C(C)O)cc2)cc2c1OCO2 (stereo unspecified)
Percent Effect (30 µM, 30.03 µM): 8.941%

COc1cc(CNCCn2ccnc2)cc2c1OCO2.Cl
Percent Effect (30.3 µM, […]): 6.439%

Cc1cccc(COc2ccc(C(C)NS(N)(=O)=O)cc2)c1 (stereo unspecified)
Percent Effect (30 µM, 30.03 µM): 4.364%

Cc1cccc(COc2ccc(C(C)NC(=O)CNC(N)=O)cc2)c1 (stereo unspecified)
Percent Effect (30 µM, 30.03 µM): 6.871%

Cc1cccc(COc2ccc(C(C)N)cc2)c1.Cl (stereo unspecified)
Percent Effect (30 µM, 30.03 µM): 102.3%

CN1CC[C@H]2OCC[C@@H](C(=O)NCc3ccco3)[C@@H]2C1.O=C(O)C(F)(F)F
Percent Effect (30 µM, 30.03 µM): -30.69%

COc1ccnc(N2C[C@@H]3CC[C@H](C2)N(CC2CCC2)C3=O)n1
Percent Effect (30 µM, 30.03 µM): 0.242%

O=C(O)C(F)(F)F.O=C1CC[C@H]2[C@H](CCN2S(=O)(=O)C2CC2)N1CCN1CCCC1
Percent Effect (30.3 µM, […]): -16.69%

COCC(=O)NCCn1ccc2c(OC)cccc21
Percent Effect (30 µM, 30.03 µM): 21.63%

COc1cccc2c1ccn2CCNC(=O)CC(C)C
Percent Effect (30 µM, 30.03 µM): -27.5%

COc1cccc2c1ccn2CCC(=O)NCCCC(=O)O
Percent Effect (30 µM, 30.03 µM): 53.78%

CN(C)c1ccc(C(=O)N2Cc3cnc(C(C)(C)C)nc3C2)cc1
Percent Effect (30 µM, 30.03 µM): -40.98%

CC(C)(C)c1ncc2c(n1)CN(C(=O)c1ccc(-c3nc[nH]n3)cc1)C2
Percent Effect (30 µM, 30.03 µM): 54.09%

CC(C)(C)c1ncc2c(n1)CN(C(=O)c1ccncc1)C2
Percent Effect (30 µM, 30.03 µM): -0.7468%

O=C(C1CCOCC1)N1CCO[C@H]2[C@H](Oc3cccnc3)CC[C@@H]21.O=C(O)C(F)(F)F
Percent Effect (30 µM, 30.03 µM): -14.62%

CCN(CC)C(=O)CN(C)C(=O)c1ccc(-c2ccsc2)nc1C
Percent Effect (30 µM, 30.03 µM): -62.98%

COc1ccccc1CC(C)CC(=O)N(C)Cc1cc(C)on1 (stereo unspecified)
Percent Effect (30 µM, 30.03 µM): 72.44%

Cc1cc(CN(C)C(=O)CC(C)C)no1
Percent Effect (30 µM, 30.03 µM): -35.18%

COc1ccccc1CC(=O)N(C)Cc1cc(C)on1
Percent Effect (30 µM, 30.03 µM): -10.42%

CCc1nccn1C1CCCN(C(=O)C2=NN(C)C(=O)CC2)C1 (stereo unspecified)
Percent Effect (30.3 µM, […]): -18.44%

COc1ccc(C(C)(C)C)cc1CN1CCn2c(CO)nnc2C1.O=C(O)CC(O)(CC(=O)O)C(=O)O
Percent Effect (30.3 µM, […]): 3.045%

CC(=O)N1CCN([C@@H]2CC[C@@H](NC(=O)c3ccc(C)nc3)[C@H]2O)CC1
Percent Effect (30.3 µM, […]): -14.37%

CCN1CCN(c2ncc3c(n2)CN(c2cnn(CC)c2)C3=O)CC1
Percent Effect (30.3 µM, […]): -16.78%

CCOc1cc(CNc2nnn(C)n2)ccc1OCc1ccc(Cl)cc1
Percent Effect (30.3 µM, […]): 13.85%

CO[C@H]1CN(C(=O)c2ccc(-c3ccccc3)[nH]2)CC[C@H]1N
Percent Effect (30.3 µM, […]): 21.81%

O=C(c1ccc(-c2ccccc2)[nH]c1=O)N1CCN(C2CC2)CC1
Percent Effect (30 µM, 30.03 µM): -17.15%

CN1[C@H]2CC[C@@H]1CN(C(=O)c1ccc(-c3ccccc3)[nH]1)CC2
Percent Effect (30.3 µM, […]): 99.15%

CCOC(=O)CCn1cnc2onc(-c3ccc(OC)cc3)c2c1=O
Percent Effect (30 µM, 30.03 µM): -27.94%

Source: ChEMBL document CHEMBL3988442, “University of Dundee, Small-Polar-MMV Screening Library” (2021)
